Source: PubChem BioAssay (EPA / NIEHS)
Active and inactive are the calls of the source. The calls were made as follows: active = hit-call score of the fitted dose curve at least 0.9, where 1 is the maximum; inactive = score below 0.9.

Columns and labels:
Settings in all cases: mRNA level, 48 h; actives raise or lower the signal
[1] = read-out: Alpha-fetoprotein (AFP) gene, AFP (gene 174); assay: LTEA_HepaRG_AFP: Life Technologies and Expression Analysis (LTEA) Assay for Alpha-fetoprotein (AFP) gene using HepaRG (AID 2283472)
Outline: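 Differentiated human HepaRG cells exposed 48 h in serum-free induction medium, 8-point half-log series from 100 uM in 0.5% DMSO, duplicate. AFP mRNA by qRT-PCR, normalized to ACTB, GAPDH, POLR2A; bidirectional fit vs DMSO.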

[2] = read-out: BCL2L11 (gene 10018); assay: LTEA_HepaRG_BCL2L11: Life Technologies and Expression Analysis (LTEA) Assay for Bcl-2 (BCL2L11) gene using HepaRG (AID 2283473)
Outline: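 Cells were plated, cultured 48 h, switched to serum-free induction medium, then dosed in duplicate for 48 h at eight half-log concentrations up to 100 uM. Lysates underwent RNA isolation and TaqMan qRT-PCR; gain or loss versus DMSO was fitted.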

[3] = read-out: Apolipoprotein A-V (APOA5) gene, APOA5 (gene 116519); assay: LTEA_HepaRG_APOA5: Life Technologies and Expression Analysis (LTEA) Assay for Apolipoprotein A-V (APOA5) gene using HepaRG (AID 2283474)
Outline: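 Human liver HepaRG cells are treated 48 h with test chemicals (100 uM top, half-log dilutions, 0.5% DMSO). APOA5 mRNA induction or loss is measured by qRT-PCR relative to vehicle.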

[4] = read-out: Apoptosis regulator Bcl-2 (Homo sapiens) (UniProt P10415); assay: LTEA_HepaRG_BCL2: Life Technologies and Expression Analysis (LTEA) Assay for Bcl-2 gene using HepaRG (AID 2283475)
Outline: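 Differentiated human HepaRG cells in serum-free induction medium exposed 48 h, in duplicate, to 8-point half-log series from 100 uM in 0.5% DMSO. BCL2 mRNA by qRT-PCR (TaqMan/Fluidigm), normalized to ACTB, GAPDH, POLR2A; bidirectional fit against DMSO.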

[5] = read-out: Bcl-2 (BID) gene, BID (gene 637); assay: LTEA_HepaRG_BID: Life Technologies and Expression Analysis (LTEA) Assay for Bcl-2 (BID) gene using HepaRG (AID 2283476)
Outline: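 Gene expression by qRT-PCR in HepaRG cells after 48 h exposure, duplicate wells, eight half-log concentrations topping at 100 uM in 0.5% DMSO. Normalized to ACTB, GAPDH, POLR2A; bidirectional fitting relative to DMSO.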

[6] = read-out: Caspase-3 (Homo sapiens) (UniProt P42574); assay: LTEA_HepaRG_CASP3: Life Technologies and Expression Analysis (LTEA) Assay for cysteine-aspartic acid protease (CASP3) using HepaRG (AID 2283477)
Outline: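 In HepaRG liver cells dosed for 48 h at up to 100 uM (eight-point, duplicate), CASP3 expression changes are scored by qRT-PCR. Activity is fitted in both directions with 0.5% DMSO as baseline.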

[7] = read-out: Cytochrome P450 (CYP24A1), CYP24A1 (gene 1591); assay: LTEA_HepaRG_CYP24A1: Life Technologies and Expression Analysis (LTEA) Assay for Cytochrome P450 (CYP24A1) using HepaRG (AID 2283478)
Outline: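 Human liver HepaRG cultures receive each chemical for 48 h across an eight-point half-log series topping at 100 uM in 0.5% DMSO. Induction or suppression of CYP24A1 mRNA is scored relative to vehicle after housekeeping-gene normalization.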

[8] = read-out: Cytochrome P450 (CYP1A2), CYP1A2 (gene 1544); assay: LTEA_HepaRG_CYP1A2: Life Technologies and Expression Analysis (LTEA) Assay for Cytochrome P450 (CYP1A2) using HepaRG (AID 2283479)
Outline: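 Assesses CYP1A2 mRNA in human HepaRG liver cells after 48 h chemical exposure at up to 100 uM. Values come from qRT-PCR with bidirectional curve fitting relative to DMSO.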

[9] = read-out: cysteine-aspartic acid protease (CASP8), CASP8 (gene 841); assay: LTEA_HepaRG_CASP8: Life Technologies and Expression Analysis (LTEA) Assay for cysteine-aspartic acid protease (CASP8) using HepaRG (AID 2283480)
Outline: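 Differentiated human HepaRG cells, plated 48 h then switched to serum-free induction medium, were exposed in duplicate for 48 h to 8 half-log concentrations up to 100 uM in 0.5% DMSO. CASP8 mRNA was quantified by qRT-PCR, normalized to ACTB/GAPDH/POLR2A.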

[10] = read-out: Cytochrome P450 (CYP2B6), CYP2B6 (gene 1555); assay: LTEA_HepaRG_CYP2B6: Life Technologies and Expression Analysis (LTEA) Assay for Cytochrome P450 (CYP2B6) using HepaRG (AID 2283481)
Outline: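 Using 48 h treatment of HepaRG cells in serum-free induction medium, concentrations spanned half-log steps from 100 uM in 0.5% DMSO vehicle. CYP2B6 mRNA induction or loss is scored by qRT-PCR against DMSO.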

[11] = read-out: Cytochrome P450 2C19 (Homo sapiens) (UniProt P33261); assay: LTEA_HepaRG_CYP2C19: Life Technologies and Expression Analysis (LTEA) Assay for CYP2C19 using HepaRG (AID 2283482)
Outline: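 Human HepaRG liver cells received test chemicals for 48 h (highest 100 uM, half-log dilutions in 0.5% DMSO). CYP2C19 mRNA induction or loss is read by multiplexed qRT-PCR and fitted in both directions versus vehicle.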

[12] = read-out: CYP2C8 (gene 1558); assay: LTEA_HepaRG_CYP2C8: Life Technologies and Expression Analysis (LTEA) Assay for CYP2C8 using HepaRG (AID 2283483)
Outline: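 Differentiated human HepaRG cells were exposed for 48 h in serum-free induction medium to eight half-log concentrations up to 100 uM in 0.5% DMSO, in duplicate. CYP2C8 mRNA was measured by TaqMan qRT-PCR, normalized to ACTB, GAPDH and POLR2A, and fitted bidirectionally against DMSO.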

[13] = read-out: CYP2C9 (gene 1559); assay: LTEA_HepaRG_CYP2C9: Life Technologies and Expression Analysis (LTEA) Assay for CYP2C9 using HepaRG (AID 2283484)
Outline: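 Differentiated human HepaRG cells were exposed 48 h in serum-free induction medium to eight half-log concentrations up to 100 uM in 0.5% DMSO. CYP2C9 mRNA was measured by qRT-PCR, normalized to ACTB, GAPDH and POLR2A, and fitted bidirectionally against DMSO.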

[14] = read-out: CYP2E1 (gene 1571); assay: LTEA_HepaRG_CYP2E1: Life Technologies and Expression Analysis (LTEA) Assay for CYP2E1 using HepaRG (AID 2283485)
Outline: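 HepaRG cells, plated 48 h, then exposed 48 h in serum-free induction medium to eight half-log concentrations from 100 uM in 0.5% DMSO, duplicate. CYP2E1 mRNA by qRT-PCR, normalized to ACTB/GAPDH/POLR2A; bidirectional fit versus DMSO.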

[15] = read-out: CYP4A11 (gene 1579); assay: LTEA_HepaRG_CYP4A11: Life Technologies and Expression Analysis (LTEA) Assay for CYP4A11 using HepaRG (AID 2283486)
Outline: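 Readout is CYP4A11 mRNA induction or suppression (qRT-PCR, ACTB/GAPDH/POLR2A normalization) in human HepaRG cells after 48 h chemical treatment, concentrations to 100 uM in 0.5% DMSO, fitted bidirectionally against vehicle.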

[16] = read-out: DNA damage-inducible transcript 3 (DDIT3), DDIT3 (gene 1649); assay: LTEA_HepaRG_DDIT3: Life Technologies and Expression Analysis (LTEA) Assay for DNA damage-inducible transcript 3 (DDIT3) using HepaRG (AID 2283488)
Outline: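 HepaRG cells, 48 h after plating, exposed 48 h in serum-free induction medium to 8 half-log concentrations up to 100 uM in 0.5% DMSO, in duplicate. DDIT3 mRNA measured by TaqMan qRT-PCR, normalized to ACTB, GAPDH and POLR2A. Fitted bidirectionally against DMSO.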

[17] = read-out: Pro-epidermal growth factor (Homo sapiens) (UniProt P01133); assay: LTEA_HepaRG_EGF: Life Technologies and Expression Analysis (LTEA) Assay for Epidermal growth factor (EGF) using HepaRG (AID 2283489)
Outline: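 EGF expression changes in human HepaRG cells are scored by bidirectional fitting relative to 0.5% DMSO controls. Chemicals are tested at eight half-log concentrations up to 100 uM for 48 h in serum-free induction medium.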

[18] = read-out: Early growth response protein 1 (EGR1) transcription factor, EGR1 (gene 1958); assay: LTEA_HepaRG_EGR1: Life Technologies and Expression Analysis (LTEA) Assay for Early growth response protein 1 (EGR1) transcription factor using HepaRG (AID 2283490)
Outline: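 Differentiated human HepaRG cells in serum-free induction medium were exposed in duplicate for 48 h to eight concentrations (top 100 uM, half-log steps) in 0.5% DMSO. EGR1 mRNA was quantified by qRT-PCR, normalized to ACTB, GAPDH and POLR2A, and fitted bidirectionally versus DMSO.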

[19] = read-out: Ezrin (EZR), EZR (gene 7430); assay: LTEA_HepaRG_EZR: Life Technologies and Expression Analysis (LTEA) Assay for Ezrin (EZR) using HepaRG (AID 2283491)
Outline: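 EZR transcript levels came from Fluidigm qRT-PCR and were normalized to three housekeeping genes after 48 h chemical exposure of HepaRG cells. Dosing used an 8-point half-log series with a 100 uM top concentration in 0.5% DMSO, tested in duplicate; both directions were fitted versus vehicle.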

[20] = read-out: Cytochrome P450 3A4 (Homo sapiens) (UniProt P08684); assay: LTEA_HepaRG_CYP3A4: Life Technologies and Expression Analysis (LTEA) Assay for CYP3A4 using HepaRG (AID 2283487)
Outline: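 Differentiated HepaRG cells, plated 48 h, then dosed 48 h in serum-free induction medium with 0.5% DMSO, 8 half-log concentrations up to 100 uM, duplicate. CYP3A4 mRNA by qRT-PCR, normalized to ACTB/GAPDH/POLR2A; bidirectional fit versus DMSO.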

Measured: AC50

Sequence of Apoptosis regulator Bcl-2 (Homo sapiens) (P10415 whole entry, looked up): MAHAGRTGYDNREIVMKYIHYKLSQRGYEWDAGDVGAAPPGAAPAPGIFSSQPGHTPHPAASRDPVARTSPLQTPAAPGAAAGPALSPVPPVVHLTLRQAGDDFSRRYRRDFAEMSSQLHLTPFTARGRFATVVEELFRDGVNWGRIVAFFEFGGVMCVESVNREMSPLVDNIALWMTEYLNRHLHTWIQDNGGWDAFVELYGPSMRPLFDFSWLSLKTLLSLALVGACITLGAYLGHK
Sequence of Cytochrome P450 2C19 (Homo sapiens) (P33261 whole entry, looked up): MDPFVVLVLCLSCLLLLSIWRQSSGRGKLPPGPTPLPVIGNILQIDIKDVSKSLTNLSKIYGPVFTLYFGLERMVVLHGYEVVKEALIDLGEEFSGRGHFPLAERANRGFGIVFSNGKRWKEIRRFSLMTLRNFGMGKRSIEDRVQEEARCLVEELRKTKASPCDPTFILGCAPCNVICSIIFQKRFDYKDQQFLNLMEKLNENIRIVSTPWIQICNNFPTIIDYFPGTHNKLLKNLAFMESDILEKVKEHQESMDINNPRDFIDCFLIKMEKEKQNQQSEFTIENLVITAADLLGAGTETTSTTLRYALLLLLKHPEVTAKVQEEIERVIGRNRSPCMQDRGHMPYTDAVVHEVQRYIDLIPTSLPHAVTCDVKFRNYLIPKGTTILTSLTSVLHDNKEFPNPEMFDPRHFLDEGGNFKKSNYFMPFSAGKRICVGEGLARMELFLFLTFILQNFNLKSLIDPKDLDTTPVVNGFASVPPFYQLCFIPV
Sequence of Caspase-3 (Homo sapiens) (P42574 whole entry, looked up): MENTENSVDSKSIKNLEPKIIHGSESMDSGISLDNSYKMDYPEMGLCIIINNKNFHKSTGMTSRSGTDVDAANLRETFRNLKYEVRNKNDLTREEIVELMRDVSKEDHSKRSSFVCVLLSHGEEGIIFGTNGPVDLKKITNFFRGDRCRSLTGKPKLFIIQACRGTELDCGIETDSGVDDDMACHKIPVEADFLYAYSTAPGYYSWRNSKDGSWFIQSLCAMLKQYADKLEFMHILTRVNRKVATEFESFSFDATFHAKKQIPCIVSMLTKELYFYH
Sequence of Cytochrome P450 3A4 (Homo sapiens) (P08684 whole entry, looked up): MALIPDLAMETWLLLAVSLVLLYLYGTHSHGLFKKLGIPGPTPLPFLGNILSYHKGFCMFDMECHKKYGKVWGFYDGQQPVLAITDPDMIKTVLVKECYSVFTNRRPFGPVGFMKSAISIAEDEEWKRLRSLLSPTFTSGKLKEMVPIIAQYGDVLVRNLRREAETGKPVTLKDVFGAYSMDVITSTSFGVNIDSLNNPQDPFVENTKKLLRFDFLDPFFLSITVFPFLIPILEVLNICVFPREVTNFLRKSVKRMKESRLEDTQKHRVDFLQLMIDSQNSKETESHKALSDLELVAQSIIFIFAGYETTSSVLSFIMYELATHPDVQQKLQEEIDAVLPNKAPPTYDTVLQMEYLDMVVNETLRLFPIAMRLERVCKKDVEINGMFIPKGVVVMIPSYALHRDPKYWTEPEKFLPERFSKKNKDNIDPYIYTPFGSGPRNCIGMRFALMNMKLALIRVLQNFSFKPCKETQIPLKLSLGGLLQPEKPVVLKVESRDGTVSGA

Oc1ccc2ccc3cccc4ccc1c2c34
active: [8] 11.5 µM | [14] 50 µM
not listed: [20]
inactive: all other assays above

Cc1ccc(N=C=O)cc1N=C=O
active: [1] 50 µM | [4] 23.6 µM | [13] 50 µM | [14] 31.1 µM | [15] 20.8 µM | [16] 13.3 µM | [18] 50 µM
not listed: [20]
inactive: all other assays above

OCCCBr
active: [10] 40.8 µM
not listed: [20]
inactive: all other assays above

Cc1ccc([N+](=O)[O-])cc1
active: [10] 0.744 µM | [11] 1.87 µM | [14] 20.2 µM | [15] 1.58 µM | [20] 1.39 µM
inactive: all other assays above
